Measured values reported in the supplement of paper PMC6607015.
Structures can show the parent of a compound that is named as a salt.

Tests used:
Conditions in all cases: compound concentration in added solution (µM; 5 µl added to 20 µl cells): 10; 18 h
A431 [1] = experiment: LBPA endosome anti-LBPA integrated intensity (sum per cell), Z-score; higher = more LBPA staining
How it was run: (§1)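 HeLa MZ or A431 cells (3,500/well in 20 µl) were seeded onto 5 µl of 10 µM compound solution in duplicate 384-well imaging plates, incubated 18 h, then fixed in 4% PFA. Cells were stained with 6C4 anti-LBPA antibody, filipin, propidium iodide and CellTracker green, and four 20× images were taken per well. MetaXpress segmentation gave per-cell integrated LBPA or filipin intensity, either whole-cell or within LBPA endosomes. Values are Z-scores normalised in AcuityXpress.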

HeLa MZ [2] = experiment: as above
How it was run: as §1

A431 [3] = experiment: whole-cell filipin (free cholesterol) integrated intensity, Z-score; higher = more cholesterol staining
How it was run: as §1

HeLa MZ [4] = experiment: as above
How it was run: as §1

A431 [5] = experiment: filipin (cholesterol) integrated intensity within LBPA endosomes, Z-score; higher = more cholesterol in LBPA endosomes
How it was run: as §1

HeLa MZ [6] = experiment: as above
How it was run: as §1

Compound	LBPA endosome anti-LBPA integrated intensity (z-score) (A431 [1])	LBPA endosome anti-LBPA integrated intensity (z-score) (HeLa MZ [2])	whole-cell filipin (z-score) (A431 [3])	whole-cell filipin (z-score) (HeLa MZ [4])	filipin (z-score) (A431 [5])	filipin (z-score) (HeLa MZ [6])
COc1ccccc1OCC(O)CN1CCN(CC(=O)Nc2c(C)cccc2C)CC1 (centres undefined) [Ranolazine]	-0.238	1.53	-0.112	-0.533	-0.352	-0.221
C=C1c2cccc(O)c2C(=O)C2=C(O)[C@]3(O)C(=O)C(C(N)=O)=C(O)[C@@H](N(C)C)[C@@H]3[C@@H](O)[C@H]12 [Methacycline hydrochloride]	-0.461	-0.934	0.119	-0.217	-0.402	-0.642
Cc1cccc(C)c1NC(=O)CN1CCN(CCCC(c2ccc(F)cc2)c2ccc(F)cc2)CC1 [Lidoflazine]	3.2	1.66	1.3	0.566	2.57	2.52
CC(=O)Oc1ccccc1C(=O)Oc1ccccc1C(=O)O [Acetylsalicylsalicylic acid]	-0.367	-0.319	-0.583	-0.226	-0.456	-0.52
CC1=C(C(=O)O)N2C(=O)[C@@H](NC(=O)[C@H](N)c3ccccc3)[C@H]2SC1 [Cephalexin monohydrate]	-0.543	-0.797	-0.64	-0.482	-0.499	-0.511
COc1ccc2[nH]cc(CCNC(C)=O)c2c1 [Melatonin]	-0.518	0.193	-0.621	-0.435	-0.528	-0.543
O=C1Nc2ccc(Cl)cc2[C@@](C#CC2CC2)(C(F)(F)F)O1 [Efavirenz]	-0.71	-0.896	-0.938	-0.668	-0.569	-0.836
CCc1c2c(nc3ccc(OC(=O)N4CCC(N5CCCCC5)CC4)cc13)-c1cc3c(c(=O)n1C2)COC(=O)[C@]3(O)CC [Irinotecan Hydrochloride]	0.102	3.21	3.24	3.96	0.0471	-0.0232
Cn1c(=O)c2c(ncn2C)n(C)c1=O [Caffeine]	-0.331	-0.197	-0.0359	0.547	-0.318	-0.108
NNCCc1ccccc1 [Phenelzine sulfate]	-0.403	-0.966	-0.414	-0.115	-0.439	-0.425
COc1ccc2cc([C@@H](C)C(=O)O)ccc2c1 [(R) -Naproxen sodium salt]	-0.646	-1.68	-0.677	-0.633	-0.535	-0.58
Cc1cc2cc3c(C)cc(=O)oc3c(C)c2o1 [Trioxsalen]	-0.317	0.147	-0.465	-0.318	-0.425	-0.476
C[C@H](CCC(=O)O)[C@H]1CC[C@H]2[C@@H]3C(=O)C[C@@H]4CC(=O)CC[C@]4(C)[C@H]3CC(=O)[C@]12C [Dehydrocholic acid]	-0.567	-0.186	-0.785	-0.553	-0.549	-0.532
CN(C)CCOC(c1ccccc1)c1ccccc1.Cn1c(=O)c2[nH]c(Cl)nc2n(C)c1=O [Dimenhydrinate]	-0.457	0.504	-0.514	-0.355	-0.463	-0.165
COc1cc2nc(N3CCN(C(=O)c4ccco4)CC3)nc(N)c2cc1OC [Prazosin hydrochloride]	2.82	1.41	1.2	0.626	0.829	0.146
CCOc1ccc(NC(C)=O)cc1 [Phenacetin]	-0.594	-0.322	-0.814	-0.392	-0.555	-0.582
Cn1c(=O)c2c(ncn2CC2OCCO2)n(C)c1=O [Doxofylline]	-0.341	0.313	-0.207	-0.159	-0.416	-0.528
Nc1ccc(O)c(C(=O)O)c1 [Mesalamine]	-0.0986	0.304	0.385	0.263	-0.341	-0.247
Oc1c(Cl)cc(Cl)c(Cl)c1Cc1c(O)c(Cl)cc(Cl)c1Cl [Hexachlorophene]	-0.408	-0.818	-0.203	-0.11	-0.443	-0.32
CNCCC=C1c2ccccc2CCc2ccccc21 [Nortriptyline hydrochloride]	3.79	1.4	1.95	1.82	3.53	3.69
CCN(CC)CCOc1ccc(C(=C(Cl)c2ccccc2)c2ccccc2)cc1 [Clomiphene citrate (Z,E)]	1.86	0.54	0.0851	1.03	2.72	3.06
CC(Oc1ccccc1)C(=O)N[C@@H]1C(=O)N2[C@@H]1SC(C)(C)[C@@H]2C(=O)O (some centres undefined) [Phenethicillin potassium salt]	-0.589	-1.24	-0.612	-0.336	-0.493	-0.525
Clc1ccc(Nc2nnc(Cc3ccncc3)c3ccccc23)cc1 [Vatalanib]	-0.715	-0.947	-0.382	-0.477	-0.573	-0.345
CC(C)(C)NC[C@H](O)COc1nsnc1N1CCOCC1 [Timolol maleate salt]	-0.399	-0.336	-0.605	-0.359	-0.435	-0.395
Cc1ccc(/C(=C\CN2CCCC2)c2ccccn2)cc1 [Triprolidine hydrochloride]	-0.168	0.494	-0.873	-0.689	-0.378	-0.0781

Compound	LBPA endosome anti-LBPA integrated intensity (z-score) (A431 [1])	LBPA endosome anti-LBPA integrated intensity (z-score) (HeLa MZ [2])	whole-cell filipin (z-score) (A431 [3])	whole-cell filipin (z-score) (HeLa MZ [4])	filipin (z-score) (A431 [5])	filipin (z-score) (HeLa MZ [6])
OCCN(CCO)c1nc(N2CCCCC2)c2nc(N(CCO)CCO)nc(N3CCCCC3)c2n1 [Dipyridamole]	0.808	0.577	-0.543	-0.536	-0.2	-0.39
CCOc1ccc2c(c1)C(C)=CC(C)(C)N2 [Ethoxyquin]	-0.421	0.201	-0.319	-0.546	-0.467	-0.418
O=C1O[C@H]([C@@H](O)CO)C(O)=C1O [Ascorbic acid]	-0.608	-0.991	-0.369	0.278	-0.529	-0.527
COc1cc(N)c(Cl)cc1C(=O)NC1CCN(Cc2ccccc2)CC1 [Clebopride maleate]	0.365	2.01	-0.171	0.217	0.0875	0.539
CCOc1cc(CC(=O)N[C@@H](CC(C)C)c2ccccc2N2CCCCC2)ccc1C(=O)O [Repaglinide]	-0.598	-1.05	0.149	0.153	-0.42	-0.591
COC(=O)[C@@H]1[C@H]2C[C@H]3c4[nH]c5ccccc5c4CCN3C[C@@H]2CC[C@@H]1O [Yohimbine hydrochloride]	-0.468	-0.264	-0.685	-0.575	-0.434	-0.333
CCN1CCCC1CNC(=O)c1cc(S(=O)(=O)CC)c(N)cc1OC (centres undefined) [Amisulpride]	-0.554	-0.244	-0.77	-0.754	-0.543	-0.453
O=C1c2c(O)cccc2Cc2cccc(O)c21 [Anthralin]	-0.344	0.592	0.169	2.01	-0.334	-0.134
Nc1nc2c(ncn2COCCO)c(=O)[nH]1 [Acyclovir]	-0.598	-1.1	-1.13	-0.395	-0.557	-0.66
C[C@@]1(O)CCOC(=O)C1 [Mevalonic-D, L acid lactone]	-0.324	-0.057	-0.441	0.0668	-0.408	-0.457
CN(C)[C@@H]1C(O)=C(C(N)=O)C(=O)[C@@]2(O)C(O)=C3C(=O)c4c(O)ccc(Cl)c4[C@@H](O)[C@H]3C[C@@H]12 [Demeclocycline hydrochloride]	-0.567	-1.25	-0.566	-1.1	-0.465	-0.672
CN1C(C(=O)Nc2ccccn2)=C(O)c2ccccc2S1(=O)=O [Piroxicam]	-0.541	-0.331	-0.896	-1.08	-0.561	-0.694
CC(=O)NS(=O)(=O)c1ccc(N)cc1 [Sulfacetamide sodic hydrate]	-0.453	-0.433	-0.701	-0.53	-0.475	-0.628
Cc1nc2n(c(=O)c1CCN1CCC(c3noc4cc(F)ccc34)CC1)CCCC2 [Risperidone]	0.208	1.64	0.491	0.264	-0.0506	0.539
CC1CCc2cc(F)cc3c(=O)c(C(=O)O)cn1c23 (centres undefined) [Flumequine]	-0.63	-0.763	-0.836	-0.225	-0.543	-0.72
CCn1cc(C(=O)O)c(=O)c2cc(F)c(N3CCNC(C)C3)c(F)c21 (centres undefined) [Lomefloxacin hydrochloride]	-0.676	-1.53	-1.2	-0.837	-0.597	-0.65
CCCN[C@H]1CCc2nc(N)sc2C1 [Pramipexole]	-0.166	0.761	0.197	0.182	-0.247	-0.149
C[C@H]1C[C@H]2[C@@H]3CCC4=CC(=O)C=C[C@]4(C)[C@@]3(F)[C@@H](O)C[C@]2(C)[C@@]1(O)C(=O)CO [Betamethasone]	-0.442	-0.354	-0.547	-0.354	-0.536	-0.463
O=C(Cn1ccnc1[N+](=O)[O-])NCCO [Etanidazole]	-0.499	-0.402	-0.226	0.609	-0.413	-0.325
CO[C@@]1(NC(=O)Cc2cccs2)C(=O)N2C(C(=O)O)=C(COC(N)=O)CS[C@@H]21 [Cefoxitin sodium salt]	-0.479	0.482	-0.426	-0.439	-0.487	-0.515
CC(C)NC(=N)NC(=N)Nc1ccc(Cl)cc1 [Proguanil hydrochloride]	-0.302	1.15	-0.0125	0.372	-0.375	-0.0535
C[N+]1(CCCCC[N+]2(C)CCCC2)CCCC1 [Pentolinium bitartrate]	-0.453	-0.278	-0.653	-0.161	-0.437	-0.405
Nc1ccn([C@H]2CC[C@@H](CO)O2)c(=O)n1 [Zalcitabine]	-0.426	-0.556	0.221	0.402	-0.388	-0.459
COc1ccc(C(=O)c2ccccc2O)c(O)c1 [Dioxybenzone]	-0.417	0.711	-0.27	0.232	-0.379	-0.234
